Assay outcomes deposited in PubChem by National Center for Advancing Translational Sciences (NCATS).
Shown is part of a subset that was picked to be rich in hits.
ERK EGF block = EGF-driven ERK pathway inhibition; HEK293-V1b, EGF-stimulated phospho-ERK AlphaScreen; 130,000 compounds, 0.41% hits; Potency, µM (doses to about 11.5 µM), for inactives: at the highest dose activity change, negative = inhibition, most hits filed as inhibitors; AID 1454; active = well fitted inhibition curve with a large enough effect;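 also: plate controls were stimulated vehicle wells for no effect and unstimulated vehicle basal for full effect; nearly all actives have a fitted effect of over 55% in size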
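Stably V1b-transfected HEK293 cells; 30 min compound, then EGF 25 nM final for 5 min at 37C; 10 min lysis; phospho-ERK by AlphaScreen after 5 hr beads at room temperature.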
* = called active by the depositor; [ ] = remark or other dose. Potency is read from the fitted curve at half-maximal effect.

Screening CCN(CC)CCCCn1c(-c2ccccc2)nc2c(NCCOC)nc(C)nc21 returned ERK EGF block -2%.
Screening O=C(Nc1ccc(Nc2ccccc2)cc1)Nc1ccccc1Cl returned ERK EGF block 28µM*.
Screening CC(C)(C)c1ccc(C(=O)NC(=S)Nc2nc3c(s2)CCCC3)cc1 returned ERK EGF block 8%.
`COc1ccc(C)cc1-n1c(=O)c2ccccc2c2ccccc2c1=O` gave ERK EGF block 1%.
`CC/C=C\C[C@H]1C(=O)CC[C@@H]1CC(=O)O` gave ERK EGF block -2%.
`O=C1c2ccccc2C(=O)c2c(NCCCN(CCO)CCO)cccc21` gave ERK EGF block 28µM*.
For COc1ccc2nc3cc(Cl)ccc3c(Nc3cc(C(C)C)c(O)cc3C)c2c1 the results were ERK EGF block 18µM*.
For O=S(=O)(c1ccc(Cl)c(NC(=S)Nc2ccccc2N2CCOCC2)c1)N1CCOCC1 the results were ERK EGF block 3%.
For COc1ccc(Nc2c(-c3ccc(C)cc3)nc3cnccn23)cc1 the results were ERK EGF block -4%.
Screening Cc1cc(Cl)c2ccccc2n1 returned ERK EGF block -2%.
Screening COc1ccc(/C=N/Nc2ncnc3sc4c(c23)CCCC4)cc1OC returned ERK EGF block 15%.
`Clc1cncc(Cl)c1NNc1c2ccccc2nc2ccccc12` gave ERK EGF block 13µM*.
O=C1CCC=C1C(O)c1ccc2c(c1)OCO2 (stereo not drawn) was read as ERK EGF block -9%.
For Cc1ccc2c(CN3CCOCC3)cc(=O)oc2c1 the results were ERK EGF block -1%[57.5 µM].
Screening CCCCCC#CC[C@@H](O)/C=C/C=C/C=C\[C@@H](O)CCCC(=O)O returned ERK EGF block -23%.
Screening CCOC(=O)c1nc2ccccc2nc1C returned ERK EGF block 2%.
Clc1ccc2scc(CN3CCCCC3)c2c1 was read as ERK EGF block 1%.
Screening CCC1CCCCN1CC(C)(C)NS(=O)(=O)c1ccccc1 (stereo not drawn) returned ERK EGF block 21%[57.5 µM].
CC(=O)SC1CC2=CC(=O)CC[C@@]2(C)C2CC[C@@]3(C)[C@@H](CC[C@@]34CCC(=O)O4)C12 (stereo partly drawn) was read as ERK EGF block 10%.
For Clc1ccccc1-c1ncc2ccccn12 the results were ERK EGF block -1%.
`C#CCOC(=O)NC(/C=C/CCCC)c1ccccc1` (stereo not drawn) gave ERK EGF block -29%.
Screening COC(=O)[C@H](COC(C)(C)C)NC(=O)O[C@@H]1C(=O)c2ccc(OC)cc2O[C@H]1c1ccc2c(c1)OCO2 returned ERK EGF block -11%.
COc1ccccc1NS(=O)(=O)c1ccc(OC)c([N+](=O)[O-])c1 was read as ERK EGF block 1%.
Cc1ccc2c(c1)c1c3n2CCCNC3CCC1 (stereo not drawn) was read as ERK EGF block -15%[57.5 µM].
O=C(OCC1OC(OC(=O)c2cc(O)c(O)c(OC(=O)c3cc(O)c(O)c(O)c3)c2)[C@@H](OC(=O)c2cc(O)c(O)c(OC(=O)c3cc(O)c(O)c(O)c3)c2)C(OC(=O)c2cc(O)c(O)c(OC(=O)c3cc(O)c(O)c(O)c3)c2)C1OC(=O)c1cc(O)c(O)c(OC(=O)c2cc(O)c(O)c(O)c2)c1)c1cc(O)c(O)c(OC(=O)c2cc(O)c(O)c(O)c2)c1 (stereo partly drawn) was read as ERK EGF block 7.9µM*.
`CC(C)c1cccc2cc3c(nc12)-c1cccc(=O)n1C3` gave ERK EGF block 3%.
`Cc1ccc(C)n1-c1ccccc1N1CCCCC1` gave ERK EGF block -2%.
`COC/C=C/C1=CC2=CC(=O)C(C)(OC(=O)CCc3ccccc3)C(=O)C2=CO1` (stereo not drawn) gave ERK EGF block -3%.
Screening COc1ccc(-c2cn[nH]c2C)cc1OC returned ERK EGF block -11%.
Screening CN(C)S(=O)(=O)c1ccc(-c2csc(N/N=C/c3ccco3)n2)cc1 returned ERK EGF block 20µM*.
Screening COc1ccc(Nc2nc(-c3ccc4c(c3)NC(=O)CO4)cs2)cc1 returned ERK EGF block 20µM*.
Screening O=S(=O)(c1ccccc1)N1CCC2(CCCN(c3ccncc3)C2)CC1 returned ERK EGF block -2%.
For CCCCCS(=O)(=O)CCCCCCCCCCn1c(-c2ccc(O)cc2)c(C)c2cc(O)ccc21 the results were ERK EGF block 14µM*.
`CC(C)(C(O)c1ccc([N+](=O)[O-])cc1)[N+](=O)[O-]` (stereo not drawn) gave ERK EGF block 1%.
`O=C(/C=C\C=C/c1ccc2c(c1)OCO2)N1CCCCC1` gave ERK EGF block -4%[25.7 µM].
`Cc1ccccc1N=C/C=C1/C=C(c2ccccc2)OC(C)(C)O1` gave ERK EGF block 1%.
O=C1c2cccc3c(N4CCCCC4)ccc(c23)C(=O)N1c1ccccc1O was read as ERK EGF block 0%.
`O=C(Nc1cccnc1)c1cccc(S(=O)(=O)N2CCc3ccccc32)c1` gave ERK EGF block 1%.
For O=[N+]([O-])c1ccccc1N/N=C1\CC2CC=CC12 (stereo not drawn) the results were ERK EGF block 13µM*.
`Cc1[nH]n(-c2ccccc2)c(=O)c1N=Nc1ccccc1C(=O)N1CCOCC1` gave ERK EGF block -5%.
`CCN1C(=O)C(CC(=O)Nc2ccc(C)cc2C)Nc2cc(S(=O)(=O)N(C)C)ccc21` (stereo not drawn) gave ERK EGF block -4%.
`CCC(C)NC(=O)C1CCCN1S(=O)(=O)c1ccc(Cl)cc1` (stereo not drawn) gave ERK EGF block -25%.
CCOC(=O)C12CC1/C(=N/O)c1ccccc1O2 (stereo not drawn) was read as ERK EGF block 12%.
CS(=O)(=O)N1CCC2(CCCN(C(=O)Nc3cccc(C#N)c3)C2)CC1 was read as ERK EGF block 4%.
Screening COc1ccc(Nc2ccc(S(=O)(=O)N3CCCCCC3)cc2[N+](=O)[O-])cc1 returned ERK EGF block 20µM*.
Screening CN(C)S(=O)(=O)c1ccc(C(=O)NCC(=O)N/N=C/c2ccco2)cc1 returned ERK EGF block -4%.
Screening O=C(NC(=S)N1CCCCC1)c1cccnc1 returned ERK EGF block -15%[57.5 µM].
Screening COc1ccc(-c2csc(NC3=NCCCCC3)n2)cc1 returned ERK EGF block 10%.
Screening COc1ccc(Nc2c(-c3ccc(OC)cc3)nc3cnccn23)cc1 returned ERK EGF block 7%.
Screening COc1ccc(C(=O)/C=C/c2ccccc2)cc1 returned ERK EGF block 2%.
Cc1ccc(SC[C@H](c2ccccc2)N2CCN(CC(C)C)CCC2=O)cc1 was read as ERK EGF block 32µM*.
Screening Cc1ccc(N=c2c([N+](=O)[O-])nn(-c3ccc4c(c3)OCCO4)n2O)c(Cl)c1 returned ERK EGF block 5%.
